# MEKK2mut PB1 HTS: signal of MEK5 binding to mutant human MEKK2 PB1 domain; percent response, % at 10 µM; 290,000 tested, 0.35% active; AID 1530; bead flow cytometry, Alexa488-MEK5 binding to MEKK2 mutant; in the data active = percent response above about 24%, passing the limit was not always enough
# SKN-1 inh: blocks SKN-1 activity in C. elegans; C. elegans VP596 Pgst-4::GFP/RFP ratio, acrylamide-induced, 24 h; inhibition, % at 21.8 µM; 360,000 tested, 0.49% active; AID 624304;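 active = interference check ratio from 0.5 to 1.5 plus GFP to RFP signal ratio inhibition reaching or exceeding a fixed threshold, cut at about 30% in these data, passing the limit was not always enough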
# CendR NRP1 mod: modulators of CendR peptide binding to human neuropilin-1 | O14786 | FAM-RPARPAR peptide binding to NRP-1, fluorescence polarization | inhibition, % at 25 µM | 360,000 tested, 0.85% active | AID 602438;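 active = inhibition or corrected inhibition above about 18%, plus a signal ratio from 0.5 to 1.5, limit read from the data, passing the limit was not always enough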
# MEKK3 PB1 HTS: modulators (inhibitors or enhancers) of MEK5 binding to human MEKK3 PB1 domain; bead-based flow cytometry, Alexa488-MEK5 binding to MEKK3; actives lie on both sides; 0 = blocked by unlabeled MEK5, 100 = vehicle; binding response (% of control), % at 10 µM; 290,000 tested, 1.4% active;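 active = binding response more than 3 SD above or below the average of its plate-row segment, actives on both sides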;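 note: Alexa488 bead fluorescence after subtracting the streptavidin-only scavenger bead signal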
# Target sequence (Q99759 whole entry, looked up, the tested form may be a part): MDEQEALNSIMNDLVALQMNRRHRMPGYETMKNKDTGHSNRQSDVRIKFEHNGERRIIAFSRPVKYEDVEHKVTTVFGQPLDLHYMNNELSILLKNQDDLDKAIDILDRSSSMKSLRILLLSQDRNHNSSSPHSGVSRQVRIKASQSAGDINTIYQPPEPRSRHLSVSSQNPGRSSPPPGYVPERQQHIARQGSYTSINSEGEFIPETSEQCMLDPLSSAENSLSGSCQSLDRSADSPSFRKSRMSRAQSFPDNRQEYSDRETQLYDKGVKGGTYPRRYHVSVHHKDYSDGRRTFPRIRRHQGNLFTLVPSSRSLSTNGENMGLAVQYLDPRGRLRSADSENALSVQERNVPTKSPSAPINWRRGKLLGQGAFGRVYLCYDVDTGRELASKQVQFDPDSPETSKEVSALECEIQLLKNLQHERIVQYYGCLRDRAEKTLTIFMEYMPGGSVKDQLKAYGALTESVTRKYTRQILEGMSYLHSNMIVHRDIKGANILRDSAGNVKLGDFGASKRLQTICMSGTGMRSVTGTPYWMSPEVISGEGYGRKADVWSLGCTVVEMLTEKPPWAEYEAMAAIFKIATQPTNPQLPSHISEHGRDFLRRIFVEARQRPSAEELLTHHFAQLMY
# MEKK2 WT-MEK5: raises or lowers MEK5 binding to wildtype human MEKK2 PB1 domain | 290,000 tested, 1.1% active | bead flow cytometry, Alexa488-MEK5 binding to MEKK2 WT; actives lie on both sides | Q9Y2U5 | binding response (% of control), % at 10 µM; in the data active = binding response below about 67% or above about 130%
# MEKK2wt confirm: raises or lowers MEK5 binding to wildtype human MEKK2, retest | shares compounds with MEKK3 PB1 HTS | bead flow cytometry, Alexa488-MEK5 binding to MEKK2 WT; actives lie on both sides | binding response (% of control), % at 10 µM | 5,900 tested, 2.4% active | AID 1892; in the data active = binding response below about 16% or above about 210%; inactive = in between
# MEKK2mut confirm: signal of MEK5 binding to mutant human MEKK2, retest; shares compounds with MEKK3 PB1 HTS; 5,900 tested, 2% active; bead flow cytometry, Alexa488-MEK5 binding to MEKK2 mutant; AID 1893; percent response, % at 10 µM; in the data active = percent response mostly above about 71%, no sharp cut-off; inactive = mostly below about 38%;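 note: higher means compound restores mutant binding toward wildtype level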
# MEKK3-MEK5 inh: confirmation of inhibitors of MEK5 binding to human MEKK3. shares compounds with MEKK3 PB1 HTS. bead flow cytometry, Alexa488-MEK5 binding to MEKK3; stronger effect = lower value. binding response (% of control), % at 10 µM. 5,900 tested, 1.8% active. AID 1894;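 active = binding response below 72% of control, or above a set upper limit, though filed actives all read lower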;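 note: 100% = DMSO only wells and 0% = binding blocked by excess unlabeled MEK5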
# An asterisk follows results filed as active; / = not tested or not shown; [ ] = dose if it differs, or a comment. Compounds with a hit are over-represented: about 3.2% of the library has one in this group of screens.
SMILES,MEKK2mut PB1 HTS,SKN-1 inh,CendR NRP1 mod,MEKK3 PB1 HTS,MEKK2 WT-MEK5,MEKK2wt confirm,MEKK2mut confirm,MEKK3-MEK5 inh
COc1cc(C(CCN2CCCC(C)C2)c2c(OC)cc(OC)c3c2OC(=O)CC3c2ccc(N(C)C)cc2)cc(OC)c1OC (stereo not drawn),14.0,-8.3,1.2,96.0,136.0*,136.0,16.0,100.0
CCc1ccccc1NC(=O)NC1CCCCCCC1,0.0,-2.5,5.7,102.0,98.0,/,/,/
Cc1ccccc1CC(=O)N1CCOCC1,4.0,-4.6,0.8,98.0,105.0,/,/,/
c1ccc2c(c1)cnc1ccccc12,-13.0,8.6,-7.2,37.0*[inhibitor],33.0*[inhibitor],104.0,3.0,107.0
COc1ccc(/C=C/C(=O)OCC(=O)Nc2cccc(C(C)=O)c2)cc1,0.0,-9.1,-9.7,149.0*,108.0,106.0,2.0,105.0
COc1ccccc1-c1ccc(SCc2ccccc2)nn1,-3.0,4.4,4.7,73.0*[inhibitor],79.0,98.0,-3.0,101.0
Cc1ccc(S(=O)(=O)Oc2cccc(/C=N/n3cnnc3)c2)cc1,-1.0,2.1,5.1,102.0,101.0,/,/,/
CCC(C)NC(=O)CN(c1cc(Cl)ccc1OC)S(C)(=O)=O (stereo not drawn),1.0,9.8,-7.3,140.0*,114.0,99.0,-6.0,99.0
Cc1cc(N=Nc2ccc(C)c(N=Nc3cc(C)c(N)cc3N)c2)c(N)cc1N,-7.0,15.6,-5.7,67.0*[inhibitor],76.0,89.0,10.0,70.0*
Cc1nc2ccccc2cc1OCc1ccc(Cl)cc1,-2.0,89.5*,-7.7,101.0,101.0,/,/,/
COc1ccc(S(=O)(=O)N2CCOCC2)cc1NC(=O)CSc1nnnn1C1CC1,/,4.3,-0.5,/,/,/,/,/
CCCCN1C[C@H](C)[C@@H](CC(=O)NC)C1=O,/,6.8,2.3,/,/,/,/,/
CNC(=S)NN=C(C)CCCC(C)=NNC(=S)NC,/,0.3,-1.6,/,/,/,/,/
CCC1(CC)C(=O)C2=C3C1[C@H](C(=O)OC)CC(C(=O)OC)C[C@H]3n1c(=O)n(-c3ccccc3)c(=O)n1[C@H]2C (stereo partly drawn),-4.0,/,/,80.0*[inhibitor],86.0,96.0,1.0,97.0
Cc1ccc(-c2nc3ccccc3s2)cc1NC(=O)c1ccc2c(c1)OCO2,-21.0,0.3,-16.7,1.0*[inhibitor],-2.0*[inhibitor],102.0,0.0,106.0
COc1ccc(CNC(=O)Cn2cc(C)c(=O)[nH]c2=O)cc1,/,-8.5,-0.7,/,/,/,/,/
N#C/C(=N\Nc1ccccc1)C(=N)N1CCOCC1,0.0,7.8,0.3,130.0*,105.0,97.0,-2.0,95.0
COC(=O)c1ccc2c(=O)n(CCCCCC(=O)NCc3ccc4c(c3)OCO4)c(=O)[nH]c2c1,-12.0,14.9,-15.7,65.0*[inhibitor],66.0,103.0,7.0,101.0
CCCNC(=O)Cc1c(C)oc2ccccc12,32.0,-5.8,-2.1,130.0*,119.0,99.0,-5.0,99.0
CC(=O)Nc1sc(/C(C#N)=C/c2ccc(Cl)c(Cl)c2)nc1-c1ccc(C)cc1,104.0*,26.5,137.9,118.0,25.0*,87.0,-13.0,99.0
COc1cc(-c2ccc3oc(-c4ccsc4)cc(=O)c3c2)cc(OC)c1OC,/,1.7,11.2,/,/,/,/,/
O=C(CN1C(=O)NC2NC(=O)NC21)NN=C1CCCC1 (stereo not drawn),0.0,-5.1,-3.8,150.0*,109.0,104.0,7.0,102.0
CCCCC1CN2CCc3c([nH]c4ccccc34)C2(C)C1 (stereo not drawn),7.0,30.1,-9.8,101.0,116.0,/,/,/
Cc1cc(C(=O)Nc2cccc3ncccc23)no1,6.0,18.5,7.1,127.0*,121.0,97.0,-4.0,97.0
COc1ccc2oc(=O)c(C(=O)NCC3CCCO3)cc2c1 (stereo not drawn),-7.0,8.4,7.2,82.0*[inhibitor],94.0,101.0,-6.0,98.0
SMILES,MEKK2mut PB1 HTS,SKN-1 inh,CendR NRP1 mod,MEKK3 PB1 HTS,MEKK2 WT-MEK5,MEKK2wt confirm,MEKK2mut confirm,MEKK3-MEK5 inh
COc1ccc(-n2ccnc2SCC(=O)c2c(N)n(C3CC3)c(=O)[nH]c2=O)cc1,/,5.0,-1.3,/,/,/,/,/
Cc1c(Cl)cnc(NC(=O)COC(=O)CCS(=O)(=O)c2ccccc2)c1Cl,2.0,-18.8,3.1,104.0,102.0,/,/,/
Cc1c(C(=O)N2CCCCC2)c(S(=O)(=O)N(C)Cc2ccco2)c(C)n1C,3.0,-13.1,5.5,102.0,102.0,/,/,/
C#CCOCCOCCOCCNc1nc(N2CCN(C(=O)[C@H]([C@@H](C)CC)n3cc([C@@H](N)Cc4ccc(O)cc4)nn3)CC2)nc(N2CCN(C(=O)[C@H](Cc3cc4ccccc4[nH]3)n3cc([C@@H](N)C(C)CC)nn3)CC2)n1 (stereo partly drawn),91.0*,/,/,113.0,237.0*,216.0*,68.0,112.0
CC(C)OC(=O)c1c(NC(=O)Cn2cnc([N+](=O)[O-])n2)sc2c1CCCC2,4.0,4.7,11.8,116.0,117.0,/,/,/
O[C@@H]1CN(Cc2ccc(-n3cccn3)cc2)CC[C@H]1N1CCN(c2ccccc2F)CC1,3.0,9.9,-9.9,106.0,108.0,/,/,/
Cc1cccc(CCNC(=O)C2CC(O)CN2C(=O)Nc2ccccc2)c1 (stereo not drawn),/,-8.2,-8.4,/,/,/,/,/
N#Cc1ccc(C(=O)OCC(=O)N2CCCC2)cc1,-8.0,-0.7,2.3,97.0,92.0,/,/,/
CCS(=O)(=O)c1nc(S(=O)(=O)c2ccc(Cl)cc2)c(N2CCc3ccccc3C2)s1,0.0,3.1,-1.4,135.0*,102.0,100.0,3.0,103.0
COC(=O)c1cc(Br)ccc1OC(=O)c1cccnc1,-17.0,4.3,13.0,0.0*[inhibitor],0.0*[inhibitor],102.0,1.0,100.0
O=C(Nc1ccc(F)cc1)OCCN1CCN(Cc2ccccc2)CCC1=O,-2.0,-1.5,-15.8,2.0*[inhibitor],2.0*[inhibitor],103.0,-3.0,100.0
CC(C)(CNC(=O)c1cccc(S(=O)(=O)N2CCCCC2)c1)N1CCOCC1,/,0.3,-10.2,/,/,/,/,/
COc1ccc2c(=O)c(-c3ccc(OC)c(OC)c3)coc2c1,-19.0,-4.2,-2.6,67.0,71.0,/,/,/
CCC1COCCS(=O)(=O)N1Cc1cccc(Cl)c1 (stereo not drawn),0.0,21.9,4.3,102.0,98.0,/,/,/
COc1ccccc1/C=N/NC(=O)C(=O)Nc1ccccc1OC(F)(F)C(F)F,1.0,-1.7,-11.1,134.0*,104.0,97.0,-8.0,98.0
COc1ccc(CCC(=O)Nc2ncc(C)s2)cc1,13.0,13.2,22.7,105.0,100.0,/,/,/
